Bioassay records as filed in PubChem BioAssay.
KCNQ2 pot = potentiators of rat KCNQ2 potassium channel | actives 0.54% (n = 310,000) | CHO-K1 KCNQ2, FluxOR thallium flux fluorescence; stronger effect = higher value | Potassium voltage-gated channel subfamily KQT member 2 (Rattus norvegicus), O88943 | AID 2239, 2010 | B-score at 10 µM;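 active = fluorescence ratio B-score at least 3 SD of library B-scores, with initial fluorescence B-score within 3 of them, cut at about 5.3 in these data; same plate scores as AID 2156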;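 note: B-score of peak minus minimum over baseline fluorescence ratio after K+ and Tl+ stimulus; positive B-score means potentiation of KCNQ2 with more thallium influx and brighter signal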
KCNQ2 block = rat KCNQ2 potassium channel inhibitors, primary screen, cell-based, CHO-K1, FluxOR thallium flux, B-score; 20 min; stronger effect = lower value; B-score at 10 µM; actives 1.1% (n = 310,000); Potassium voltage-gated channel subfamily KQT member 2 (Rattus norvegicus), O88943; AID 2156, 2009;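 active = fluorescence ratio B-score at most minus 3 library SDs, with starting brightness B-score within 2 library SDs, cut at about -5.5 in these data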
Kir21 conf inh = mouse Kir2.1 channel blockers, retest, confirmation, cell-based, FluxOR thallium flux, duplicate; shares compounds with KCNQ2 pot; Kir2.1-expressing cells, FluxOR thallium flux fluorescence; stronger effect = lower value; Tl flux remaining, % of negative control (stronger effect = lower value), % at 10 µM; actives 41% (n = 2,300); AID 2032, 2009;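 active = Primary-screen hit whose thallium flux fell at least 3 control SD below untreated wells in both duplicates, with normal baseline fluorescence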;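 note: 0% = blank wells without stimulus and 100% = stimulated no-compound controls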
Target sequence (P35561 whole entry, looked up): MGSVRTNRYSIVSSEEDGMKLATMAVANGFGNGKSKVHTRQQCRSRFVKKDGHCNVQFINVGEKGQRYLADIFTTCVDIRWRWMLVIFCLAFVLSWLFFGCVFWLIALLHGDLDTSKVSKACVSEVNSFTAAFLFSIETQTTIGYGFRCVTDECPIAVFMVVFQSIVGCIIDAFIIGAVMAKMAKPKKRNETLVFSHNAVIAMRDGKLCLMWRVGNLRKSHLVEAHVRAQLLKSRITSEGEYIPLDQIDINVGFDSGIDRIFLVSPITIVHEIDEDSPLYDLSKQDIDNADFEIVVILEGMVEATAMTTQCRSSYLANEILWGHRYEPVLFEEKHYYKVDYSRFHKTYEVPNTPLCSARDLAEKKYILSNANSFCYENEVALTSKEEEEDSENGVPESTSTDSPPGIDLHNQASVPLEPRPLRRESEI
HEK293 Tl flux = parental HEK293 activity in Kir2.1 inhibitor counter-screen; shares compounds with KCNQ2 pot; parental HEK293 cells, FluxOR thallium flux fluorescence; 0% = unstimulated blank wells; FluxOR signal as % of negative control (100 = no effect), % at 10 µM; actives 19% (n = 2,300);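 active = dye signal at least 3 control SD above or below untreated wells in both duplicates, raw fluorescence within 3, either direction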;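 note: percent is based on the flux ratio of peak minus minimum fluorescence over baseline F0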
CHO-K1 Tl ctr = nonspecific thallium flux increase in parental CHO-K1, confirmation, counter-screen for KCNQ2 potentiator project, cell-based, FluxOR thallium flux, duplicate. shares compounds with KCNQ2 pot. actives 43% (n = 1,200). parental CHO-K1 cells, FluxOR thallium flux fluorescence; zero = vehicle mean+3SD, 100% = vehicle-minus-blank window. activity increase over 3SD of controls, % at 10 µM. AID 2282, 2010;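 active = signal rise of at least 3 SD above the untreated control mean, in both duplicate wells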;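 note: counter screen of KCNQ2 potentiator hits so any rise reflects channel-independent effects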
KCNQ1 pot spec = human KCNQ1 channel potentiation off-target, confirmation, selectivity assay for KCNQ2 potentiator project, cell-based, CHO, FluxOR thallium flux; shares compounds with KCNQ2 pot; CHO KCNQ1 stable, FluxOR thallium flux fluorescence; beyond 3SD, as % of vehicle-control signal; activation over 3SD threshold, % at 10 µM; actives 28% (n = 1,200); AID 2283, 2010;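 active = fluorescence ratio rise of at least 3 SD of vehicle wells above their mean, in both replicate wells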;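 note: 0% = vehicle mean plus 3 SD and 100% = vehicle minus unstimulated blank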
KCNQ2 pot confirm = rat KCNQ2 channel potentiators, confirmation, cell-based, CHO, FluxOR thallium flux, duplicate; AID 2287, 2010; shares compounds with KCNQ2 pot; CHO-KCNQ2 cells, FluxOR thallium flux fluorescence; potentiation, less the hit threshold, % at 10 µM; actives 68% (n = 1,200);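 active = fluorescence ratio rising 3 SD or more over the vehicle control mean in both replicates, plus primary screen hit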;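 note: peak minus minimum thallium fluorescence divided by baseline after K/Tl stimulus; 0% = vehicle mean plus 3 SD and 100% = vehicle minus unstimulated blank difference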
Kir21 spec = mouse Kir2.1 channel activation off-target, confirmation, selectivity assay for KCNQ2 potentiator project, cell-based, HEK293, FluxOR thallium flux; HEK293 Kir2.1, FluxOR thallium flux fluorescence; activity over 3SD threshold, % at 10 µM; actives 2% (n = 1,200); shares compounds with KCNQ2 pot;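 active = fluorescence ratio rise of at least 3 SD above the vehicle-control mean, seen in both replicates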;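 note: 0% = vehicle mean plus 3 SD and 100% = vehicle minus no-stimulus blank window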
KCNQ2 W236L MoA = potentiators of retigabine-insensitive KCNQ2 W236L, mechanism study for KCNQ2 potentiator project, cell-based, rat KCNQ2 W236L, CHO, automated patch clamp; shares compounds with KCNQ2 pot; automated patch clamp current; current increase over 3SD of negative controls (%), stronger effect = higher value, % at 25 µM; actives 10% (n = 940);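 active = current increase at least 3 SD of the untreated controls above them in both duplicate recordings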
The depositor's hits bear a star; i = inactive; / = no result shown. Shown are actives, neighbours in structure and some others; about 1.6% of the full set was active somewhere.

SMILES	KCNQ2 pot	KCNQ2 block	Kir21 conf inh	HEK293 Tl flux	CHO-K1 Tl ctr	KCNQ1 pot spec	KCNQ2 pot confirm	Kir21 spec	others
CCOc1ccc(CCNC(=O)COC(=O)c2ccc(C)c([N+](=O)[O-])c2)cc1OCC	2.07	i	/	/	/	/	/	/
Cn1c(Cn2cnc3ccccc32)nnc1SCc1ccccc1	1.64	i	/	/	/	/	/	/
O=C(COC(=O)c1cccc(S(=O)(=O)N2CCc3ccccc3C2)c1)NCc1ccco1	/	i	/	/	/	/	/	/
O=C(CCCCCCCCC(=O)N/N=C/c1ccco1)N/N=C/c1ccco1	0.39	i	/	/	/	/	/	/
CCCCCNC(=O)c1ccc2c(=O)n(CC3CCCO3)c(=O)[nH]c2c1 (configuration not stated)	6.09*	i	i	i	-9.8	-28.3	-12.4	-41.1
CCC(OC(=O)c1cccs1)C(=O)NCc1ccc2c(c1)OCO2 (configuration not stated)	/	i	/	/	/	/	/	/
CCNC(=O)COc1ccc(/C=N/NC(=O)c2cccnc2)cc1OC	0.09	i	/	/	/	/	/	/
O=C(CCC1N=C2c3ccccc3N=C(SCc3ccccc3Cl)N2C1=O)NCc1ccco1 (configuration not stated)	/	i	/	/	/	/	/	/
Cc1cccc(C(=O)N[C@H](C(=O)Nc2ccc(C)c(S(=O)(=O)N(C)C)c2)C(C)C)c1	/	i	/	/	/	/	/	/
CCC(=O)OCc1c(C(F)(F)F)nn(C)c1Sc1ccc(F)cc1	/	i	48.5%*	i	/	/	/	/
CCOCCNC(=O)c1ccc2c3c(cccc13)CC2	0.14	i	/	/	/	/	/	/
Cc1occc1C(=O)Nc1cccc2ccccc12	11.3*	i	i	i	11.0*	-16.4	55.9*	-37.7	KCNQ2 W236L MoA=i
Cc1nc(C)c(-c2csc(Nc3ccccn3)n2)s1	5.72*	i	i	i	-14.2	14.6*	26.2*	-28.4	KCNQ2 W236L MoA=40.2%*
CCOc1ccc(CN(C)CC(=O)Nc2cccc3ccccc23)cc1OC	/	i	/	/	/	/	/	/
N=c1c2c(-c3ccccc3)c(-c3ccccc3)n(Cc3ccco3)c2ncn1CCCn1ccnc1	/	i	32.0%*	64.5%*	/	/	/	/
Clc1ccc2c(NCc3ccco3)ncnc2c1	0.21	i	/	/	/	/	/	/
O=C1Nc2ccc(Cl)cc2C12Nc1ccccc1-c1nnc(SCc3ccccc3F)nc1O2 (configuration not stated)	0.18	i	/	/	/	/	/	/
COc1ccc(S(=O)Cc2ccc(C(=O)N3CCN(c4cccc(C)c4C)CC3)o2)cc1 (configuration not stated)	1.15	i	/	/	/	/	/	/
COc1cccc(N2CCc3c(C)nc4ccc(Cl)cc4c32)c1	/	i	19.5%*	i	/	/	/	/
C=CCSc1nnc(NC(=O)c2nc(SCC)ncc2Cl)s1	2.39	i	/	/	/	/	/	/
